Screening data deposited in PubChem BioAssay by National Center for Advancing Translational Sciences (NCATS).
D1 antagonist: Antagonist of Human D 1 Dopamine Receptor: qHTS | HEK293 TREx D1 cells, calcium flux, dopamine EC80; hits give low values | activity change, negative = inhibition, % at 10 µM | D(1A) dopamine receptor (Homo sapiens), P21728 | AID 504652, 2011 | 360,000 tested, 3.2% active; in the data active = activity change below about -30%; also: % is scaled to controls: 0 for no effect and ±100 for the full control effect
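Tetracycline-induced HEK293 Trex D1 cells, force-coupled to calcium, dye-loaded; compounds added and read 180 s, then EC80 dopamine added and calcium flux tracked kinetically another 180 s.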
TRHR enhancer-1: qHTS for Small Molecule Agonists and Allosteric Enhancers of Human TRH Receptor: Primary Screen for Enhancers | AID 493056, 2011 | enhancement, % at 2 µM | TRHR cells, fluo-8 calcium fluorescence, EC20 TRH enhancement | 360,000 tested, 0.66% active; in the data active = enhancement above about 30%; also: 0% is about no effect
Target sequence (P34981 whole entry, looked up): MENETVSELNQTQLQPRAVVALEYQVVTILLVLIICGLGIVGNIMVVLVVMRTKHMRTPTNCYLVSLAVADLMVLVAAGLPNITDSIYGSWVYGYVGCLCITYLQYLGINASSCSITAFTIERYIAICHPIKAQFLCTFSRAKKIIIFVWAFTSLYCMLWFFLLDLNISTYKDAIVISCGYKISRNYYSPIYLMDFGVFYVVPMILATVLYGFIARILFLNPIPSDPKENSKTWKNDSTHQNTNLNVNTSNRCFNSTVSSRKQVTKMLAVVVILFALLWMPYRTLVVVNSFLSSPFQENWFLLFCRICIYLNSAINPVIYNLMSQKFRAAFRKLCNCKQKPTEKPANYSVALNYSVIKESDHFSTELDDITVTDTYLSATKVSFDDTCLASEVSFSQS
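TRHR-expressing cells loaded with fluo-8 calcium dye were read kinetically (ex 480/em 530) during compound addition, then stimulated with an EC20 of TRH (10 nM final). Enhancement of the Gq-mediated intracellular calcium response was scored.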
D1 agonist: Allosteric Agonists of the Human D1 Dopamine Receptor: qHTS; activation, % at 2 µM; 360,000 tested, 1% active; HEK293 T-REx D1 cells, calcium flux, agonist mode; D(1A) dopamine receptor (Homo sapiens), P21728; in the data active = activation above about 30%; also: 0% is about no effect
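Inducible HEK293 T-REx D1 cells, force-coupled to calcium signalling, were plated at 4000 cells/well with tetracycline and held overnight at 30 C. After no-wash calcium dye loading, compound-evoked calcium rise over 180 s flagged agonists.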
D1 PAM: Potentiators of Human D1 Dopamine Receptor: qHTS; D(1A) dopamine receptor (Homo sapiens), P21728; HEK293 TREx D1 cells, calcium flux, dopamine EC20 potentiation; potentiation, % at 10 µM; 360,000 tested, 0.036% active; AID 504651, 2011; in the data active = potentiation above about 30%; also: 0% is about no effect
TRHR agonist-1: qHTS for Small Molecule Agonists and Allosteric Enhancers of Human TRH Receptor: Primary Screen for Agonists; AID 493084, 2011; 360,000 tested, 0.18% active; TRHR cells, calcium flux fluo-8, FDSS agonist mode; activation, % at 2 µM; Thyrotropin-releasing hormone receptor (Homo sapiens), P34981; in the data active = activation above about 30%; also: 0% is about no effect
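Agonist-mode FDSS calcium read (Ex 480/Em 530, 1 s cycles) in 1536-well TRHR cells with fluo-8 dye, after 10-cycle baseline and 23 nL compound addition; TRH at EC20 (10 nM final) added afterwards for the enhancer phase.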
TRHR enhancer-2: qHTS for Small Molecule Agonists and Allosteric Enhancers of Human TRH Receptor: Confirmation Screen for Enhancers. shares compounds with TRHR enhancer-1. TRH receptor cell assay, enhancer confirmation qHTS. activity change, negative = inhibition, % at 46.1 µM. 970 tested, under 10 active. AID 493076, 2011;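 also: compound effect scored on response to added TRH at EC20 of 10 nM; 0% is about no effect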
TRHR agonist-2: qHTS for Small Molecule Agonists and Allosteric Enhancers of Human TRH Receptor: Confirmation Screen for Agonists. shares compounds with TRHR enhancer-1. TRHR-expressing cells, agonist activation read-out. Potency, µM (titrated, usually from 46.1 µM), for inactives: at the highest dose activation, hits mostly activators. 970 tested, 8% active. AID 493078, 2011; also: potency is read from the fitted curve at half-maximal effect; 0% is about no effect; nearly all actives have a fitted effect of over 75% in size
* marks the source's active call; other numbers are inactive results; ? = inconclusive; nt = not tested or not shown. Shown are actives, neighbours in structure and some others; about 4.6% of the full set was active somewhere. Unless noted, calls follow the shape of the dose curve; as a rule, active = well fitted curve in the direction sought with a large enough effect; inconclusive = small, poorly fitted or top-dose-only effect, or another doubt; inactive = no such curve, though single readings can be large; an effect the other way counts as inactive or inconclusive.

SMILES	D1 antagonist	TRHR enhancer-1	D1 agonist	D1 PAM	TRHR agonist-1	TRHR enhancer-2	TRHR agonist-2
Cc1cc(Cl)ccc1NS(=O)(=O)c1ccc2c(c1)CC(C)N2C(=O)C1CCC1 (stereo unspecified)	-2	6	3	-1	0	nt	nt
Cc1csc(=O)n1CC(=O)OC(C)C(=O)Nc1cccc(Cl)c1 (stereo unspecified)	-19	6	6	-6	0	nt	nt
CN(C)Cc1c(O)ccc2c1O/C(=C\C=C\c1ccccc1)C2=O	7	-3	45*	1	28	-3	18µM*
COc1ccc(NC(=O)CCS(=O)(=O)c2nc(-c3cccs3)cc(C(F)(F)F)n2)cc1OC	2	-1	2	2	0	nt	nt
CCOc1ccc(Nc2ccc(N3C(=O)CCC3=O)cc2[N+](=O)[O-])cc1	6	48*	0	1	0	-10	5%
O=C(Cn1c(=O)n(-c2ccccc2)c(=O)c2c3c(sc21)CCCC3)Nc1ccc(F)cc1F	3	3	3	-2	2	nt	nt
CCCCCCc1cc2cc(C(=O)NCc3ccccc3)c(=N)oc2cc1O	-20	-2	3	3	18	nt	nt
NC(=NCc1ccccc1)c1cccc([N+](=O)[O-])c1	9	5	3	-5	2	nt	nt
N#Cc1ccccc1NC(=S)NC(=O)C1CCC1	-3	0	2	0	0	nt	nt
C=C(C)CSc1nnc2n(N)c(=O)c3ccccc3n12	-19	-3	1	15	0	nt	nt
CC(NC(=O)c1cc(Br)cs1)C1CCCO1 (stereo unspecified)	-12	52*	-3	0	0	-4	-1%
CCN(C(=O)COC(=O)/C=C/c1ccccc1Cl)c1c(N)n(Cc2ccccc2)c(=O)[nH]c1=O	4	52*	1	2	1	-3	2%
COCCn1c(SCC(=O)N2CC(=O)Nc3ccccc32)nc2ccccc21	-8	7	0	6	45*	-6	-1%
N#Cc1nc(Nc2ccc3ccccc3c2)nc(NC2CCCC2)n1	39	26	4	7	1	nt	nt
COCCCN1CCc2nc(SCC(=O)Nc3ccc(C)c(Cl)c3)[nH]c(=O)c2C1	-16	7	1	0	1	nt	nt
Cc1c(C(=O)N2CCCC2)oc2c1-c1nn(CC(=O)NCCCN3CCCCC3)cc1CC2	-31*	1	3	4	0	nt	nt
Cn1cc(S(=O)(=O)c2cccc(Cl)c2)c(=O)c2cc(F)c(N3CCN(c4ccccc4)CC3)cc21	9	59*	4	0	-1	1	0%
C#CCn1cccc(C(=O)Nc2ccc(OC)cc2)c1=O	3	45*	2	-3	0	-3	-1%
CCOc1ccc(S(=O)(=O)N2CCN(c3ccc(OC)cc3)CC2)c2cccnc12	-1	44*	3	-6	-2	0	1%
COc1ccccc1N1CCN(/N=C\c2ccccc2)CC1	5	3	6	-5	0	nt	nt
O=S(=O)(NC1CCCC(NS(=O)(=O)c2c(F)cccc2F)C1)c1ccc2c(c1)OCCO2 (stereo unspecified)	-6	10	0	-2	3	nt	nt
O=C(O)c1cccc(CSc2nc(-c3ccc(Cl)cc3)cc(C(F)(F)F)n2)c1	-37*	42*	9	0	0	-10	?
COc1ccccc1NC(=O)c1cnc(SCC(=O)N2CCCc3ccccc32)n(C)c1=O	nt	3	-4	0	0	nt	nt
COc1ccc(Cn2c(=O)c3oc4ccccc4c3n(CC(=O)Nc3c(C)cccc3C)c2=O)cc1	-1	5	1	-3	0	nt	nt
Oc1oc(-c2cccc3ccccc23)nc1/C=N/c1nccs1	2	12	44*	-3	34*	-6	?
SMILES	D1 antagonist	TRHR enhancer-1	D1 agonist	D1 PAM	TRHR agonist-1	TRHR enhancer-2	TRHR agonist-2
O=C(Cn1cnc2c(nnn2Cc2ccccc2)c1=O)N1CCN(c2ccccc2)CC1	7	89*	1	-2	-1	-4	0%
CCc1noc(C)c1C(=O)Nc1cc(Cl)ccc1N1CCOCC1	8	6	-1	3	0	nt	nt
Clc1ccc(-c2nnn3c2nc(N2CCCCC2)c2ccccc23)cc1	19	-8	3	2	1	nt	nt
Cc1ccc(S(=O)(=O)C(CNC(=O)c2ccccc2F)c2cccs2)cc1 (stereo unspecified)	0	-6	2	1	0	nt	nt
CCO[C@H]1OC(C(=O)NC2CC2)=C[C@@H](C)[C@@H]1CCCO	16	44*	-3	5	-1	-1	-1%
O=C(CCOc1ccccc1)Nc1ccccc1[N+](=O)[O-]	12	1	1	1	0	nt	nt
Cc1cccc(C(=O)N2CCc3cc(CNC(=O)c4ccnn4C)ccc32)c1	-36*	2	16	-3	-1	nt	nt
Cc1ccc(-c2noc(-c3ccc(NC4CCCC4)c([N+](=O)[O-])c3)n2)cc1	-22	4	5	-4	0	nt	nt
Cn1c(N)c(C(=O)COC(=O)CCC2CCCCC2)c(=O)n(C)c1=O	21	46*	19	3	0	1	-1%
COc1ccc(CCNC(=O)c2n[nH]c3ccccc23)cc1	-19	2	5	-3	0	nt	nt
COc1ccc(N(CC(=O)NN=C2CCN(C)CC2)S(=O)(=O)c2ccccc2)c(OC)c1	-7	41*	-4	2	0	1	0%
CN(CC(=O)NCc1ccc2c(c1)OCO2)S(=O)(=O)c1ccc(F)cc1	0	43*	1	2	0	8	-1%
O=C(Cc1cccs1)N=Nc1c(O)[nH]c2ccccc12	-9	43*	0	-7	-2	-4	4%
N#C/C(=C(/O)c1ccccc1F)c1nc2cc(C(F)(F)F)ccc2s1	-15	41*	2	-3	1	-1	-1%
